Source: PubChem (National Center for Advancing Translational Sciences (NCATS))
HCMV antiviral – blocks human cytomegalovirus replication. AID 1259415. activity change, negative = inhibition, % at 57.5 µM. HFF cells, HCMV-luciferase reporter, 72 h; stronger effect = lower value. 410,000 compounds, 4.5% hits; in the data active = activity change below about -60%; inconclusive = no clear call, values can overlap the other calls; inactive = above about -39%
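Compounds were evaluated in HFFs infected with an HCMV luciferase reporter virus (MOI 1 PFU/cell). Luciferase in lysates collected 72 h post infection served as the replication measure.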
FMDV antiviral – foot and mouth disease virus antiviral activity; FMDV antiviral cell-based qHTS; AID 1159524; 410,000 compounds, 1.2% hits; Potency, µM (titrated, usually from 57.9 µM), for inactives: at the top dose activity change, negative = inhibition, actives largely listed as inhibitors; calls by dose curve; tested in HEK293T cells; also: read-out not given here; potency is read from the fitted curve at half-maximal effect; nearly all actives have a fitted effect of over 45% in size
FBPA Giardia inh – Giardia lamblia aldolase inhibition | Potency, µM (titrated, usually from 59.6 µM), without a hit: top-dose activity, negative = inhibition, actives largely listed as inhibitors | 290,000 compounds, 0.71% hits | AID 2451 | purified Giardia FBPA; also: potency is read from the fitted curve at half-maximal effect; nearly all actives have a fitted effect of over 55% in size
Target sequence (A8B2U2 whole entry, looked up): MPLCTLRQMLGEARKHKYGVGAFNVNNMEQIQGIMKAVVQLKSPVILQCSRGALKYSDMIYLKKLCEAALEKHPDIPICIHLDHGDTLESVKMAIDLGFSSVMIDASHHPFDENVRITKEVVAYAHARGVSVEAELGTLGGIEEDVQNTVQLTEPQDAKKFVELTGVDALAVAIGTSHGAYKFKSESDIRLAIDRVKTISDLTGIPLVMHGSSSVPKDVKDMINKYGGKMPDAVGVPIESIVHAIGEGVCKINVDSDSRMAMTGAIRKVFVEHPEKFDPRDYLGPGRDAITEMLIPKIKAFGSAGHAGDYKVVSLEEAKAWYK
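40 nM FBPA preincubated 10 min at RT with compound (up to 57.5 uM final), then substrate plus GAPDH/TPI/NAD/arsenate coupling and diaphorase/resazurin added. Fluorescence read after 20 min at RT, 525/598 nm.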
VACV mCherry inh – vaccinia inhibition (mCherry reporter). Vaccinia virus mCherry reporter infection, fluorescence. Potency, µM (doses to about 36.5 µM), without a hit: top-dose activity change, negative = inhibition, hits mostly inhibitors. 310,000 compounds, 0.63% hits; calls by dose curve; tested in A549 cells; also: potency is read from the fitted curve at half-maximal effect; nearly all actives have a fitted effect of over 35% in size
VACV Venus inh – inhibitors of vaccinia virus (Venus reporter); Vaccinia virus Venus reporter expression, fluorescence; Potency, µM (series often up to 36.5 µM), for the others: at the highest dose activity change, negative = inhibition, hits mostly inhibitors; 330,000 compounds, 0.46% hits; AID 720580; calls by dose curve; tested in A549 cells; also: potency is read from the fitted curve at half-maximal effect; nearly all actives have a fitted effect of over 30% in size
HCV inhibitor – inhibitors of hepatitis C virus infection; Huh7.5.1 HCVcc-Cre infection, luciferase reporter, 44 h; Potency, µM (series often up to 41.8 µM), inactives show top-dose activity change, negative = inhibition, hits mostly inhibitors; 340,000 compounds, 3.4% hits; AID 651820; also: potency is read from the fitted curve at half-maximal effect
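Luciferase read-out (15 sec integration) after a 15 min room-temperature substrate step quantifies HCVcc-Cre infection. Cells, 1,000 per well, had compound added 4 h post-plating, then virus at ~0.5 moi, and were cultured 44 h.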
An asterisk follows results filed as active; i = inactive; u = inconclusive; x = no result shown; [ ] = remark or other dose. The list is not random: actives were taken first. Their share in the collection is about 7.5%. Unless noted, calls follow the shape of the dose curve; as a rule, active = well fitted curve in the direction sought with a large enough effect; inconclusive = small, poorly fitted or top-dose-only effect, or another doubt; inactive = no such curve, though single readings can be large; an effect the other way counts as inactive or inconclusive. % is scaled to controls: 0 for no effect and ±100 for the full control effect.

SMILES | HCMV antiviral | FMDV antiviral | FBPA Giardia inh | VACV mCherry inh | VACV Venus inh | HCV inhibitor
CCOC(=O)c1ncc2[nH]c3ccc(OCc4ccccc4)cc3c2c1COC | x | 16µM* | -20% | x | x | x
S=C(c1cn(CCOc2cccc3ccccc23)c2ccccc12)N1CCCC1 | -77* | u | 2% | i | -15% | u
COc1ccc(C(=O)Nc2ccc3c(c2)C(=O)NC3=O)cc1 | 25 | -1% | 3% | -9% | -6% | -6%
N#Cc1nc(-c2ccc(COc3ccc(Cl)cc3)o2)oc1N1CCCCC1 | -27 | u | x | -6% | -3% | x
Cc1ccc(NC(=O)C2(C)Cc3ccccc3C(=O)O2)cc1 (stereo not given) | -60* | 19% | 3% | -10% | -3% | -24%
Cc1ccc(NC(=O)c2cccc(S(=O)(=O)N(C)c3ccccc3)c2)cc1S(=O)(=O)N1CCOCC1 | -70* | u | 1% | u | -28% | 4µM*
O=C1C=C(N2CCCCC2)C2(CCCCC2)O1 | 75 | 7% | 0% | i | -2% | -3%
COC(=O)c1cc(Br)ccc1NC(=O)CSCc1c(C)noc1C | -31 | u | x | x | x | u
Cc1ccc(Cl)c2c1=NC(=O)C=2c1[nH]c(=S)[nH]c1O | -37 | -13% | u | -23% | -10% | 5%
CCCCC[C@]12Cc3cc(OC)c(OC)cc3[C@H](O1)c1c(cc(C)oc1=O)O2 | x | x | 16%[12.9 µM] | x | x | x
NS(=O)(=O)c1ccc(CCNc2nc3c(-c4cccc(F)c4)nnn3c3ccc(Cl)cc23)cc1 | -102* | 9% | x | -25% | -19% | x
O=C(NCc1ccccc1CN1CCCC1)c1ccc(Cl)c(N2CCCC2=O)c1 | -34 | 6% | x | x | x | 18µM*
CCN(CC)CCCN=C1N[C@@H](c2cccc(F)c2)C(C(=O)OC)=C(C)N1Cc1ccccc1 | -11 | 0% | x | u | 28µM* | u
C/C=C/c1ccc(OCCCNC2CCCC2)c(OC)c1 | 1 | 0% | -23% | u | -16% | 0.89µM*
O=C(Nc1ccccc1NC(=O)NC1CCCCC1)NC1CCCCC1 | -106* | 54% | 2% | x | x | 13µM*
COc1ccc(OC)c(NC(=O)Cc2c(C)n(C(=O)c3ccc(Cl)cc3)c3ccc(OC)cc23)c1 | -71* | u | x | -25% | -18% | x
CCOC(=O)c1ccc(N=c2sc(C(=O)OC)cc(=O)n2C2CC2)cc1 | 15 | u | 2% | -14% | -9% | -5%
COc1ccccc1Nc1c2c(nc3ccc(NC(=O)c4ccc(N(C)C)cc4)cc13)CCCC2 | -101* | -27% | x | -24%[7.34 µM] | -12%[7.34 µM] | x
COc1ccc(S(=O)(=O)N(C)CC(=O)Nc2ccc3c(c2)OCO3)cc1 | 21 | x | -5% | 0% | -17% | u
COc1ccccc1N1CCN(/N=C/c2ccc([N+](=O)[O-])cc2)CC1 | 60 | 25% | -2% | x | x | 11µM*
Cc1cc(NC(=O)c2ccc(NC(=O)C3CCCO3)cc2)ccc1Br (stereo not given) | -74* | u | 8% | x | x | -1%
C#CCSc1nnc(-c2ccc(C)cc2)o1 | 18 | 19% | 2% | 10µM* | u | 5%
CN(C)C(CNc1ncnc2sccc12)c1cccs1 (stereo not given) | 3 | -5% | 3% | x | x | 11%
CCOc1ccc(-c2cccc(NS(=O)(=O)c3cc([N+](=O)[O-])ccc3Cl)c2)nn1 | u | 59% | x | 10µM* | u | 0%
OCCNc1ncnc2c1c(-c1ccccc1)c(-c1ccccc1)n2Cc1ccco1 | -63* | -4% | 15% | 1% | -1% | u
SMILES | HCMV antiviral | FMDV antiviral | FBPA Giardia inh | VACV mCherry inh | VACV Venus inh | HCV inhibitor
COc1cc(/C(C)=C/c2ccccc2)c2c(c1)oc1ccccc12 | x | x | 6% | -2% | -8% | x
CCOc1ccccc1-c1nnc2n1N=C(c1ccccc1OC)CS2 | x | x | -2% | x | x | x
O=C1C(=Cc2ccncc2)CCCc2ccccc21 | u | u | x | -1% | -15% | x
Cc1oc(-c2ccc(Cl)cc2)nc1CN1CCC(C(=O)NCCCN2CCCC2=O)CC1 | -16 | -9% | 1% | -8% | -19% | u
CCCCNC(=O)c1ccc2c(SCC(=O)O)c3c(nc2c1)CCCC3 | 7 | -21% | 2% | -10% | 0% | -23%
CC(C)NC(=O)c1nnc2n1CCN(Cc1cccc3c1OCO3)C2 | -13 | x | x | x | x | x
Cc1cccc(CSCc2ccc(C(=O)NC(C)C)o2)c1 | 7 | u | 12% | x | x | 13µM*
NC(=O)COC(=O)c1ccc(-c2ccc(O)cc2)cc1 | 0 | 0% | 4% | x | x | 4%
COc1cc2c(cc1NC(=O)COc1ccc3ccccc3c1)oc1ccccc12 | -17 | -7% | -3% | x | x | -6%
COc1cc(C(=O)O/N=C(\N)c2cccc([N+](=O)[O-])c2)cc(OC)c1OC | 8 | -6% | 4% | -17% | -12% | u
O=C(NC(C(=O)N/N=C/c1c2ccccc2cc2ccccc12)c1n[nH]c(=O)c2ccccc12)c1ccccc1 (stereo not given) | 49 | -9% | -4% | x | -21% | 2.5µM*
COc1ccc(NC(=S)NC(=O)c2cncc(Br)c2)cc1 | -38 | 16% | x | i | -3% | -7%
Cc1c(C(=O)OCC2CCCCC2)[nH]c2c1C(=O)CC(c1ccccc1Cl)C2 (stereo not given) | -10 | -5% | x | -18% | -21% | x
COC(=O)Cc1[nH]nc2c1C(C1C=CCCC1)C(C#N)=C(N)O2 (stereo not given) | -8 | 16µM* | 0% | x | -21% | u
CN(C)c1c(Cl)cc(/C=C2\C=Cc3ccccc32)cc1Cl | x | x | x | -11% | -1% | x
COc1ccc(C(=O)Nc2ccc(C)cn2)cc1S(=O)(=O)N1CCCc2ccccc21 | u | -23% | x | -11% | -19% | 4.5µM*
O=C(NCCC1=CCCCC1)c1ccc2c(c1)N(Cc1ccccc1)C(=O)c1ccccc1S2(=O)=O | -19 | 1% | x | i | -19% | x
COc1cccc(/C=N/NC(=O)CNC(=O)c2ccc3c(c2)OCCO3)c1O | 12 | -20% | -29% | u | u | 8%
CCCc1cc2c(=O)c(-c3ccc4c(c3)OCCO4)coc2cc1OC(=O)c1ccco1 | 34 | 55% | 0% | i | -15% | -1%
CN(CC(=O)Nc1cccc(S(=O)(=O)N2CCCC2)c1)CC(=O)Nc1ccc(Cl)c(C(F)(F)F)c1 | -64* | -22% | x | u | u | 18µM*
CC(=O)[O][Hg][c]1ccccc1 | x | 4.5µM* | 18µM* | 20µM* | u | x
Cc1cc(OC(F)F)ccc1NC(=O)Nc1ccc([N+](=O)[O-])cc1 | -79* | -15% | 1% | u | u | u
CCOc1cc(Cl)c(NC(C)=O)cc1OCC | -63* | -19% | 1% | i | 2% | u
